From PubChem BioAssay AID1508602 (The Scripps Research Institute Molecular Screening Center, 2020)
About 6,800 (1%) of roughly 650,000 compounds were called active. What follows is part of a selection rich in actives, with near analogues and random picks from the rest. A number with no mark means an inactive call. Rule as the data show it: active = activation above about 4.9%; inactive = the rest.

These compounds were tested against G-protein coupled receptor 151 (Homo sapiens) (UniProt Q8TDV0) (assay: activators of human GPR151, primary screen, cell-based, PathHunter beta-arrestin, luminescence (AID 1508602;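 also: 0% = median of compound wells and 100% = cells with positive control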)). Settings: PathHunter beta-arrestin GPR151 cells, at 11.2 µM, hits give high values.
Chain of G-protein coupled receptor 151 (Homo sapiens) (Q8TDV0 whole entry, looked up): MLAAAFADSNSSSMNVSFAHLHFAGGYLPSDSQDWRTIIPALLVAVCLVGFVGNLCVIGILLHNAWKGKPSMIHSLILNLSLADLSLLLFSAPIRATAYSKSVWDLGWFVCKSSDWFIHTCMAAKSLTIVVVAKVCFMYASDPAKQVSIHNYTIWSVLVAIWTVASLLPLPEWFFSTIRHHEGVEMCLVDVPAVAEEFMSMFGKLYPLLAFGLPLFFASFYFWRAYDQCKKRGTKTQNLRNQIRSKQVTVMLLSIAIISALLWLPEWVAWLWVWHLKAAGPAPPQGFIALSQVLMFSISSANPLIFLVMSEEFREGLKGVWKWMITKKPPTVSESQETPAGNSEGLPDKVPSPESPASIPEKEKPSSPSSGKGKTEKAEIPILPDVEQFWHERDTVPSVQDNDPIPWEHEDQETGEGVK
With `C/C(=N\NC(=O)CNC(=O)c1ccccc1Br)c1ccccc1` the activation was -0.31%. With `Cn1ncc2c(Nc3cccc(S(=O)(=O)Nc4cccc(C(F)(F)F)c4)c3)ncnc21` the activation was -0.0154%. Compound `CCCC(=O)Nc1ccc(S(=O)(=O)N(Cc2ccsc2)C2CC2)cc1` has an activation of 0.722%. `O=C1N(CC2CCCCC2)CCN1c1ccc(C(F)(F)F)cn1` gave an activation of -0.812%. Compound `Cc1ccc(C)n1-c1ccc(C(=O)NCC(c2ccco2)N(C)C)cc1` (centres undefined) has an activation of 0.754%. Work on `COc1cccc(OC)c1C(=O)Nc1cc(C(=O)O)ccc1C` yielded an activation of 1.75%. In the case of `COc1ccc(CC2(CCC(=O)NCCCn3ccnc3)CCC(=O)N2)c(F)c1` (centres undefined), the activation was -0.719%. For `CSc1ccc2nc(NC(=O)c3ccccc3Cl)sc2c1`, the activation was -0.347%. `Cc1ccc(S(=O)(=O)Cn2nnnc2CN2CCN(c3cccc(Cl)c3)CC2)cc1` was tested, and the activation was -0.91%. `COc1cc(/C=C/C(=O)O)ccc1OCc1ccccc1F` showed an activation of -0.0946%. Compound `CCN(CC)c1nc(Nc2cc(OC)c(OC)c(OC)c2)nc(Nc2nc3ccccc3n2C)n1` has an activation of -0.32%. Work on `CCc1ccc(CN2CCCC(CO)(Cc3cccc(OC)c3)C2)o1` (centres undefined) yielded an activation of 0.911%. For `Cc1c(NC(=O)c2nn3c(C(F)(F)F)cc(-c4ccc(Cl)cc4)nc3c2Cl)c(=O)n(-c2ccccc2)n1C`, the activation was -1.62%. `CCN(CC)S(=O)(=O)c1ccc(N2CCCC2)c(NC(=O)c2ccc([N+](=O)[O-])o2)c1` was tested, and the activation was 5.27% (active). `CC(=O)c1cccc(-c2cccc(C(=O)Nc3ccc(N4CCOCC4)cc3)c2)c1` showed an activation of -0.102%. For `CCC1(c2ccc(Cl)cc2Cl)NC(=S)N(c2ccc(C)c(C)c2)N1` (centres undefined), the activation was 6.17% (active). With `O=C(/C=C/Nc1ccccc1NS(=O)(=O)c1ccc([N+](=O)[O-])cc1)c1ccco1` the activation was 6.93% (active). Compound `C/C(=N/NC(=O)c1ccccc1)c1ccc(F)cc1` has an activation of -1.24%. Compound `O=C(NCCN1CCOCC1)c1cncc(-c2ccccc2)c1` has an activation of -0.0692%. In the case of `CC(=O)Oc1cccc(N2C(=O)C3C4c5ccccc5C(C)(c5ccccc54)C3C2=O)c1` (centres undefined), the activation was 22.7% (active). `COc1ccccc1C(=O)CN1CCN(S(=O)(=O)c2ccc(Cl)cc2)CC1` was tested, and the activation was 1.49%. Work on `COc1cccc(CC(=O)N2CCc3nc(COc4ccccc4)c4c(c3C2)CO[C@@H](C)C4)c1` yielded an activation of 4.35%. Compound `CCc1cc(C(=O)N2CCCCC2C)cs1` (centres undefined) has an activation of 1.3%. Work on `C=CCn1c(SCC(=O)Nc2nc(C)cs2)nnc1C(C)NC(=O)c1cccs1` (centres undefined) yielded an activation of 0.0682%. For `COc1cc(S(=O)(=O)NCCN2CCOCC2)ccc1Br`, the activation was -1.15%. `COc1ccc([N+](=O)[O-])cc1NC(=O)c1cccc(Cl)c1Cl` was tested, and the activation was -1.48%. In the case of `O=C(CN1CCOCC1)Nc1c(Cl)cc(Cl)cc1Cl`, the activation was 8.12% (active). For `CC(C(=O)NCc1ccc(F)cc1)n1c2ccccc2c2cn[nH]c(=O)c21` (centres undefined), the activation was 0.149%. `COc1ccc(OC)c(-c2cc(Cl)c3c(c2)CC(CNC(=O)CSC)O3)c1` (centres undefined) showed an activation of 0.143%. With `Cc1cc2nc(-c3cccc(NC(=O)COc4ccc(Br)cc4)c3)oc2cc1C` the activation was -0.225%. `COc1ccc(NC(=O)CSc2nc(=O)n(CCCN(C)C)c3c2CCC3)cc1OC` was tested, and the activation was -0.304%. `C[C@H]1Cc2c(COc3ccccc3)nc3c(c2CO1)CN(C(=O)Nc1cccc(C#N)c1)CC3` was tested, and the activation was -0.449%. With `O=C(N/N=C\c1ccc(I)o1)c1ccc(Br)cc1` the activation was 1.14%. `Cc1ccc([N+](=O)[O-])cc1NC(=O)CC12CC3CC(CC(C3)C1)C2` showed an activation of 2.69%. For `CCC(CC)C(=O)N1CCN(Cc2nc3sc(C)c(C)c3c(=O)[nH]2)CC1`, the activation was 5.71% (active). For `O=C(Cn1c(NCCCO)nc2ccccc21)c1ccccc1`, the activation was -1.59%. `Cc1ccc(Cn2c(C)c3cnn(CC(=O)N4CCCC4)c(=O)c3c2C)cc1` gave an activation of -0.279%. In the case of `CCOC(=O)c1cccc(NC(=O)CCCOc2ccc(OC)cc2)c1`, the activation was 5.63% (active). `COc1cccc(CC2(CCC(=O)NC3CCOC(C)(C)C3)CCC(=O)N2)c1` (centres undefined) gave an activation of 1.54%. With `O=C(COc1ccc(Br)cc1CO)NCC(F)(F)F` the activation was 8.84% (active). `CCN(CC)C(=O)C1CCCN(c2cc(NCCN(C(C)C)C(C)C)nc(N)n2)C1` (centres undefined) gave an activation of 4.23%. For `COc1cccc(CNC(=O)Cn2c(=O)oc3ccccc32)c1`, the activation was -1.36%. Compound `Cc1ccnc(NC(=O)Nc2sc3nc4n(c(=O)c3c2C)CCC(C)CC4)c1` (centres undefined) has an activation of 0.22%. `C=C(C)Cn1c(N2CCN(CCO)CC2)nc2c1c(=O)[nH]c(=O)n2C` was tested, and the activation was -0.406%. Compound `CCc1cccc(CC)c1NC(=O)CCS(=O)(=O)c1ccc2c(c1)SCC(=O)N2` has an activation of -0.523%. Compound `O=C(CNC(=S)N(Cc1cccs1)C1CCCCC1)NCCC1=CCCCC1` has an activation of 2.8%. Work on `COCCN1C(=O)c2ccc(C(=O)Nc3ccc(C(=O)O)cc3)cc2C1=O` yielded an activation of -0.197%. With `CCCC(=O)Oc1ccc2c(-c3ccccc3)cc(=O)oc2c1` the activation was 1.03%. In the case of `Cc1cccc(C)c1-n1c(N)c(C(=O)NCc2ccccc2)sc1=S`, the activation was -0.178%. Work on `COC(=O)CN(C)C(=O)CC1C(=O)NCCN1Cc1ccc(OC)c(OC)c1` (centres undefined) yielded an activation of -0.568%. For `O=C(Nc1cccc(NC(=O)c2cccc(Cl)c2Cl)c1)c1ccco1`, the activation was -0.952%. With `COc1ccc(C2=NN(C(=O)c3cc(OC)c(OC)c(OC)c3)C(c3ccc(Cl)cc3)C2)cc1OC` (centres undefined) the activation was 7.04% (active). For `COc1cccc2cc(C(=O)N(C)C)c(=O)oc12`, the activation was 5.93% (active). In the case of `CCCC(C)NS(=O)(=O)c1ccc(OCC(=O)OC)cc1` (centres undefined), the activation was 0.348%. `Cc1ccc(S(=O)(=O)N2CCN(Cc3ccc(F)cc3)CC2)cc1` showed an activation of -0.354%. With `CSCCNc1nc2nonc2nc1NC1CC1` the activation was 0.51%. `COc1ccc(-c2cc(N)n(S(=O)(=O)c3ccccc3)n2)c(OC)c1` was tested, and the activation was 6.94% (active). Work on `CCc1cc2c(=O)c(-c3ccc4c(c3)OCCCO4)coc2cc1OC` yielded an activation of -0.907%. `COc1ccc(NC(=O)Cn2c(-c3ccc(OC)cc3)cn(-c3ccc(C)cc3)c2=O)cc1` was tested, and the activation was 7.86% (active). `O=C(c1cc(=O)oc2cc(OCc3ccccc3)ccc12)N1CCN(c2ccccn2)CC1` gave an activation of -0.0035%. Work on `O=C1CC(N2CCN(c3ccc(Cl)cc3)CC2)C(=O)N1c1ccc(Cl)c(Cl)c1` (centres undefined) yielded an activation of -0.621%. `COc1cc(C2C(C#N)=C(N)Oc3c2c(C)nn3-c2ccccc2)ccc1OCC#N` (centres undefined) showed an activation of 0.152%. `Cc1ccc(C(=O)Nc2ccc(O)c(-c3nc4ccccc4o3)c2)cc1` was tested, and the activation was 1.96%. For `Cc1ccc(NC(=O)c2cccc(N(C)C)c2)cc1NC(=O)c1ccc(O)cc1`, the activation was 8.84% (active). In the case of `Cc1ccc(CS(=O)(=O)CC2Nc3ccc(C(=O)NC4CCCC4)cc3NC2=O)cc1` (centres undefined), the activation was -0.216%. In the case of `CCOC(=O)C1=C(CC)OC(N)=C(C#N)C1c1ccc(C(F)(F)F)cc1` (centres undefined), the activation was 5.43% (active). `CCOC(=O)C1(Cc2cccc(OC)c2)CCCN(C(=O)COc2ccccc2OC)C1` (centres undefined) was tested, and the activation was 2.47%. `CN(Cc1cccc(C(F)(F)F)c1)C(=O)CC1C(=O)NCCN1Cc1ccccc1` (centres undefined) was tested, and the activation was -0.0176%. `COCCNC(=O)c1cccc(-n2c(=S)[nH]c3cc(Cl)ccc3c2=O)c1` was tested, and the activation was 1.05%. `CCOc1cc2c(cc1OCC)C(c1cc(F)c(F)c(F)c1)NCC2` (centres undefined) showed an activation of -0.242%. `COc1ccc(C2=NN(C(=O)CSc3nnc(CNC(=O)c4ccc(S(=O)(=O)N(C)C)cc4)n3C)C(c3ccc(C)cc3)C2)cc1` (centres undefined) was tested, and the activation was 1.11%. `COCCOC(=O)C1=C(N)OC2=C(C(=O)CC(C)(C)C2)C1c1ccc(F)c(F)c1` (centres undefined) was tested, and the activation was 0.277%. `Cn1ncc2c(Nc3cccc4ccccc34)ncnc21` was tested, and the activation was 2.47%. `COc1ccc(NC(=O)Cn2c(=O)n(-c3ccc(F)cc3)c(=O)c3sccc32)cc1` gave an activation of -0.363%. In the case of `O=S(=O)(NCc1csc(-c2cccnc2)n1)c1ccc2ccccc2c1`, the activation was 5.9% (active). In the case of `COc1ccccc1NC(=O)CSc1nnc(-c2ccc(O)cc2)o1`, the activation was -0.782%. Work on `CCN(CC)c1ccc(CN2C[C@@H](NCc3ccc4ccccc4c3)C[C@H]2C(=O)NC)cc1` yielded an activation of 0.619%. Compound `Cc1ccc(/C=N/Nc2nc3c(c(=O)[nH]c(=O)n3C)n2CC(O)COC(C)C)cc1` (centres undefined) has an activation of -0.049%. For `CCCSc1[nH]c(=O)c(C(=O)O)cc1C#N`, the activation was -0.367%. `COc1ccc(OCC(=O)NCC(F)(F)F)c([N+](=O)[O-])c1` was tested, and the activation was 1.07%. `O=C(COc1ccc(S(=O)(=O)NCCc2ccccc2)cc1)NC1CC1` was tested, and the activation was 5.83% (active). `CC1(C(=O)Nc2cccc(C(F)(F)F)c2)CC2c3ccccc3C1c1ccccc12` (centres undefined) was tested, and the activation was 6.33% (active). With `CCOc1ccc(NC(=O)N2CCN(CC)CC2)cc1` the activation was 5.53% (active). For `Oc1ccc(Cn2cc[nH]c2=S)cc1`, the activation was 8.86% (active). Compound `O=C(Nc1ccccc1C(F)(F)F)c1cc(S(=O)(=O)N2CCCCCC2)ccc1F` has an activation of 0.584%. Work on `COc1ccc(/C=C2\C(=O)NC(=O)N(c3ccc([N+](=O)[O-])cc3)C2=O)cc1OC` yielded an activation of -0.83%. With `Cc1cccc(NC(=O)COc2ccc([N+](=O)[O-])cc2)c1` the activation was 0.0864%. For `Cc1nc2ncnn2c(C)c1Cc1c(F)cccc1Cl`, the activation was 0.47%. In the case of `Cn1c(=O)c2cc(C(=O)NCCCN3CCCCCC3)sc2c2ccccc21`, the activation was 0.856%. With `CN(C)c1cccc(Nc2nc3ccc(C(=O)Nc4ccc(N5CCOCC5)cc4)cc3s2)c1` the activation was -1.45%. `O=C(Nc1cccc(N2CCC(NCC3COc4ccccc4O3)CC2)c1)c1cccnc1` (centres undefined) gave an activation of 0.419%. With `CSCCC(NC(C)=O)C(=O)OCC(=O)Nc1nnc(C(C)C)s1` (centres undefined) the activation was -1.34%. `Cc1cc(N2C(=O)c3ccc(Oc4ccc(NC(=O)CSc5ccc(Cl)cc5)cc4)cc3C2=O)no1` was tested, and the activation was 1.59%. `Cn1c(=O)c2c(nc(SCC(=O)O)n2Cc2ccc(F)cc2)n(C)c1=O` was tested, and the activation was 8.98% (active).
